# Shown is part of a subset that was picked to be rich in the strongest signals.
# B1: F17fG (Escherichia coli), Q9RH91 (protein)
# chain: MTNFYKVFLAVFILVCCNISHAAVSFIGSTENDVGPSQGSYSSTHAMDNLPFVYNTGHNIGYQNANVWRISGGFCVGLDGKVDLPVVGSLDGQSIYGLTEEVGLLIWMGDTNYSRGTAMSGNSWENVFSGWCVGNYVSTQGLSVHVRPVILKRNSSAQYSVQKTSIGSIRMRPYNGSSAGSVQTTVNFSLNPFTLNDTVTSCRLLTPSAVNVSLAAISAGQLPSSGDEVVAGTTSLKLQCDAGVTVWATLTDATTPSNRSDILTLTGASTATGVGLRIYKNTDSTPLKFGPDSPVKGNENQWQLSTGTETSPSVRLYVKYVNTGEGINPGTVNGISTFTFSYQ
# B2: exo-alpha-sialidase (Propionibacterium acnes), Q6A7G1 (protein)
# chain: GSHMSGRAPAPVAATTQPKLVTGDITSTDQSGTNLFFGKKIVRNARGAIMKVDRTWPAAVPAPLPDVRADSSTRMLLGPVVDLAVNEHPEGVFYRIPALATASNGDLLASYDLRPGSAGDAPNPNSIVQRRSRDNGRTWGPQTVIHAGTPGRRKVGYSDPSYLVDPATGRILNFHVKSYDRGFATSEVGTDPDDRHVLHAEVSTSTDNGHTWTHRDITREITSDPTTRTRFVASGQGIALLHGPHAGRLIAQMTVRNSVGQQAQSIYSDDHGITWHAGNPVGRMMDENKVVELSDGTLMLNSRDAARSGRRKVAYSQDGGLTWGPVKLVDDLIDPTNNAQIIRAYPNARAGSAKARILLFTNARNATERVNGTLSVSCDDGRTWVSHQTYMPGEVGYTTAAVQSDGALGVLWERDGIRYSTIPMGWLNSVCPLAPSGRPTSGKPTSGTSLPPTAT
# Assays:
# Experiment in all cases: glycan array binding signal (z-score within array); higher = stronger binding
# Conditions in all cases: glycan notation: IUPAC condensed, linker removed
# [1] = biological target: Fuc(a1-2)Gal(b1-3)GalNAc(b1-4)[Neu5Ac(a2-3)]Gal(b1-4)Glc
# In short: (§1)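 The binding signal is a Z-score computed within each array and averaged over linkers. Arrays of the same protein sequence at different concentrations or buffers were also averaged together. Data originate from 3228 arrays in the Consortium for Functional Glycomics database, kept only where the protein sequence was available.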
# Fuc(a1-2)Gal(b1-4)GlcNAc = biological target: Fuc(a1-2)Gal(b1-4)GlcNAc
# In short: as §1
# [2] = biological target: Fuc(a1-2)[Gal(a1-4)]Gal(b1-4)GlcNAc
# In short: as §1
# [3] = biological target: Fuc(a1-3)[Gal(b1-4)]GlcNAc(b1-4)Gal(b1-4)[Fuc(a1-3)]GlcNAc
# In short: as §1
# [4] = biological target: Fuc(a1-3)[Gal3S(b1-4)]GlcNAc
# In short: as §1
# Fuc(a1-4)GlcNAc = biological target: Fuc(a1-4)GlcNAc
# In short: as §1
# [5] = biological target: Gal(b1-3)GlcNAc(b1-3)Gal(b1-4)GlcNAc
# In short: as §1
# [6] = biological target: Gal3S(b1-3)[Fuc(a1-4)]GlcNAc
# In short: as §1
# Gal3S6S(b1-4)GlcNAc = biological target: Gal3S6S(b1-4)GlcNAc
# In short: as §1
# Gal4S6S(b1-4)GlcNAc = biological target: Gal4S6S(b1-4)GlcNAc
# In short: as §1
# [7] = biological target: GlcNAc(a1-3)Gal(b1-4)GlcNAc
# In short: as §1
# [8] = biological target: GlcNAc(a1-6)Gal(b1-4)GlcNAc
# In short: as §1
# GlcNAc(b1-3)Gal = biological target: GlcNAc(b1-3)Gal
# In short: as §1
# [9] = biological target: GlcNAc(b1-3)Gal(b1-3)GalNAc
# In short: as §1
# GlcNAc(b1-3)Gal(b1-4)Glc = biological target: GlcNAc(b1-3)Gal(b1-4)Glc
# In short: as §1
# [10] = biological target: GlcNAc(b1-3)[GlcNAc(b1-6)]Gal(b1-4)GlcNAc
# In short: as §1
# [11] = biological target: GlcNAc(b1-3)[GlcNAc(b1-6)]GlcNAc(b1-4)GlcNAc
# In short: as §1
# [12] = biological target: Man(a1-2)Man(a1-3)[Man(a1-6)]Man(a1-6)[Man(a1-2)Man(a1-3)]Man(b1-4)GlcNAc(b1-4)GlcNAc
# In short: as §1
# [13] = biological target: Neu5Ac(a2-3)Gal(b1-4)[Fuc(a1-3)]GlcNAc(b1-3)Gal(b1-4)GlcNAc
# In short: as §1
# [14] = biological target: Neu5Gc(a2-3)Gal(b1-3)[Fuc(a1-4)]GlcNAc
# In short: as §1
# [15] = biological target: Neu5Gc(a2-3)Gal(b1-4)GlcNAc
# In short: as §1
# Fuc(a1-2)Gal(b1-4)Glc = biological target: Fuc(a1-2)Gal(b1-4)Glc
# In short: as §1
# Fuc(a1-2)Gal(b1-4)Glc6S = biological target: Fuc(a1-2)Gal(b1-4)Glc6S
# In short: as §1
# [16] = biological target: Fuc(a1-2)[GalNAc(a1-3)]Gal(b1-3)GlcNAc
# In short: as §1
# Gal(a1-2)Gal = biological target: Gal(a1-2)Gal
# In short: as §1
# [17] = biological target: Gal(a1-3)Gal(b1-4)GlcNAc(b1-3)GalNAc
# In short: as §1
# Gal(a1-4)Gal(b1-4)Glc = biological target: Gal(a1-4)Gal(b1-4)Glc
# In short: as §1
# [18] = biological target: Gal(a1-4)Gal(b1-4)GlcNAc(b1-3)Gal(b1-4)Glc
# In short: as §1
# [19] = biological target: Gal(b1-3)GlcNAc(b1-3)Gal(b1-3)GlcNAc
# In short: as §1
# [20] = biological target: Gal(b1-4)GlcNAc(a1-6)Gal(b1-4)GlcNAc
# In short: as §1
# Gal3S(b1-3)GalNAc = biological target: Gal3S(b1-3)GalNAc
# In short: as §1
# Gal3S(b1-4)GlcNAc = biological target: Gal3S(b1-4)GlcNAc
# In short: as §1
# [21] = biological target: Neu5Ac(a2-3)Gal(b1-3)GalNAc
# In short: as §1
# [22] = biological target: Neu5Ac(a2-3)Gal(b1-3)GalNAc(b1-4)[Neu5Ac(a2-3)]Gal(b1-4)Glc
# In short: as §1
# [23] = biological target: Neu5Ac(a2-3)Gal(b1-3)GalNAc6S
# In short: as §1
# [24] = biological target: Neu5Ac(a2-3)Gal(b1-3)GlcNAc(b1-3)GalNAc
# In short: as §1
# [25] = biological target: Neu5Ac(a2-3)Gal(b1-3)[Fuc(a1-4)]GlcNAc(b1-3)Gal(b1-3)[Fuc(a1-4)]GlcNAc
# In short: as §1
# [26] = biological target: Neu5Ac(a2-3)Gal(b1-3)[Neu5Ac(a2-6)]GalNAc
# In short: as §1
# [27] = biological target: Neu5Ac(a2-3)Gal(b1-4)GlcNAc(b1-6)[Neu5Ac(a2-3)Gal(b1-3)]GalNAc
# In short: as §1
# [28] = biological target: Neu5Ac(a2-3)[Neu5Ac(a2-6)]GalNAc
# In short: as §1
# Neu5Ac(a2-6)GalNAc = biological target: Neu5Ac(a2-6)GalNAc
# In short: as §1
# [29] = biological target: Neu5Ac(a2-6)GlcNAc(b1-4)GlcNAc
# In short: as §1
# [30] = biological target: Neu5Gc(a2-3)Gal(b1-4)[Fuc(a1-3)]GlcNAc
# In short: as §1
binder,measurement,setting,value
B1,glycan array binding signal (z-score),[1],-0.197
same,glycan array binding signal (z-score),Fuc(a1-2)Gal(b1-4)GlcNAc,-0.322
same,glycan array binding signal (z-score),[2],-0.127
same,glycan array binding signal (z-score),[3],-0.238
same,glycan array binding signal (z-score),[4],-0.234
same,glycan array binding signal (z-score),Fuc(a1-4)GlcNAc,-0.38
same,glycan array binding signal (z-score),[5],-0.3
same,glycan array binding signal (z-score),[6],-0.253
same,glycan array binding signal (z-score),Gal3S6S(b1-4)GlcNAc,0.156
same,glycan array binding signal (z-score),Gal4S6S(b1-4)GlcNAc,0.026
same,glycan array binding signal (z-score),[7],-0.323
same,glycan array binding signal (z-score),[8],-0.364
same,glycan array binding signal (z-score),GlcNAc(b1-3)Gal,5.09
same,glycan array binding signal (z-score),[9],5.89
same,glycan array binding signal (z-score),GlcNAc(b1-3)Gal(b1-4)Glc,4.83
same,glycan array binding signal (z-score),[10],6.97
same,glycan array binding signal (z-score),[11],0.169
same,glycan array binding signal (z-score),[12],-0.263
same,glycan array binding signal (z-score),[13],-0.23
same,glycan array binding signal (z-score),[14],-0.305
same,glycan array binding signal (z-score),[15],-0.278
B2,glycan array binding signal (z-score),[1],-0.338
same,glycan array binding signal (z-score),Fuc(a1-2)Gal(b1-4)Glc,-0.361
same,glycan array binding signal (z-score),Fuc(a1-2)Gal(b1-4)Glc6S,-0.256
same,glycan array binding signal (z-score),[16],-0.343
same,glycan array binding signal (z-score),[3],-0.311
same,glycan array binding signal (z-score),Gal(a1-2)Gal,-0.331
same,glycan array binding signal (z-score),[17],-0.36
same,glycan array binding signal (z-score),Gal(a1-4)Gal(b1-4)Glc,-0.366
same,glycan array binding signal (z-score),[18],-0.337
same,glycan array binding signal (z-score),[19],-0.354
same,glycan array binding signal (z-score),[20],-0.353
same,glycan array binding signal (z-score),Gal3S(b1-3)GalNAc,-0.343
same,glycan array binding signal (z-score),Gal3S(b1-4)GlcNAc,-0.268
same,glycan array binding signal (z-score),[21],3.6
same,glycan array binding signal (z-score),[22],6.27
same,glycan array binding signal (z-score),[23],3.54
same,glycan array binding signal (z-score),[24],3.71
same,glycan array binding signal (z-score),[25],0.022
same,glycan array binding signal (z-score),[26],3.45
same,glycan array binding signal (z-score),[27],4.39
same,glycan array binding signal (z-score),[28],4.53
same,glycan array binding signal (z-score),Neu5Ac(a2-6)GalNAc,-0.072
same,glycan array binding signal (z-score),[29],3.52
same,glycan array binding signal (z-score),[30],-0.196
